The target in assay [1] is Cytochrome P450 2C9 (Homo sapiens) (UniProt P11712). The assay is described as follows: qHTS Assay for Inhibitors and Substrates of Cytochrome P450 2C9 (AID 883). For activity change, negative = inhibition: % is set by controls: 0 for no effect and ±100 for the full control effect. Note: nearly all actives have a fitted effect of over 60% in size. Note: potency is the fitted concentration of half-maximal effect. In a few lines:
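Luminescent read-out of deoxyluciferin hydroxylation, normalized to 57uM sulphaphenazole (AC100). Reaction: 10nM enzyme, 100uM Luciferin-H (equal to KM), 25mM KPO4, 10 min compound preincubation, then 60 min with NADPH regeneration, both at 37C.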
In general terms: qHTS replaces the single test concentration by a dilution series.

Assay [2] has as its target Cytochrome P450 3A4 (Homo sapiens) (UniProt P08684). Kind of assay: qHTS Assay for Inhibitors and Substrates of Cytochrome P450 3A4 (AID 884). For activity change, negative = inhibition: % is set by controls: 0 for no effect and ±100 for the full control effect. Note: nearly all actives have a fitted effect of over 50% in size. Note: potency is the fitted concentration of half-maximal effect. An outline of the steps:
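20 nM human CYP3A4 with 25 uM Luciferin-PPXE (at KM) in 200 mM KPO4, preincubated 10 min with compound; NADPH regeneration started a 60 min RT reaction. Luciferin detected by luminescence, normalized to 57 uM ketoconazole as full inhibition.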

Assay [3] shares this target. Kind of assay: qHTS Assay for Activators of Cytochrome P450 3A4 (AID 885). Note: nearly all actives have a fitted effect of over 65% in size. An outline of the steps: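 Human CYP3A4 (20 nM) with Luciferin-PPXE at 25 uM (its KM) in 200 mM KPO4; 10 min compound preincubation, then NADPH regeneration and 60 min reaction at RT. Luciferin read by luminescence; normalized to 57 uM ketoconazole full inhibition.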
Assay [4] concerns the target Cytochrome P450 2D6 (Homo sapiens) (UniProt P10635). The assay is described as follows: qHTS Assay for Inhibitors and Substrates of Cytochrome P450 2D6 (AID 891).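 Note: luciferin methyl ether substrate demethylated by CYP2D6 with NADPH regeneration; % is set by controls: 0 for no effect and ±100 for the full control effect; nearly all actives have a fitted effect of over 60% in size.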 An outline of the steps:
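Human CYP2D6 (5 nM) with 30 uM Luciferin-ME EGE (at Km) in 100 mM KPO4, compound preincubated 10 min, then NADPH regeneration system for 60 min at room temperature. Luciferin read by luminescence; normalized to 1.43 uM quinidine.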

Assay [5] deals with Cytochrome P450 2C19 (Homo sapiens) (UniProt P33261). Kind of assay: qHTS Assay for Inhibitors and Substrates of Cytochrome P450 2C19 (AID 899). Note: nearly all actives have a fitted effect of over 60% in size. Note: potency is the fitted concentration of half-maximal effect. In a few lines: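 Luminescence readout of luciferin formed from 10uM Luciferin-H EGE (KM level) by 5 nM CYP2C19 in 50mM KPO4. 60 min NADPH-driven reaction at 37C after 10 min compound preincubation; data scaled to 57uM ketoconazole inhibition.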

Assay [6] can be described thus: qHTS profiling of the MIPE4 collection as inhibitors of Plasmodium falciparum (3D7) proliferation (AID 743344; call rule not given here;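 note: scaled between DMSO vehicle wells and 0.29 µM artemisinin as full inhibition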). The settings on record: P. falciparum 3D7 in erythrocytes, SYBR Green DNA fluorescence, 72 h; at 28.5 µM (top of the series). An outline of the steps:
(§1)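 Erythrocytes infected with P. falciparum (0.3% parasitemia, 2.5% hematocrit) incubated with compounds 72 h at 37 C, 5% CO2. Lysis with saponin/Triton buffer containing SYBR Green I, overnight at room temperature in the dark; DNA fluorescence (485/535 nm) normalised to 0.29 uM artemisinin and DMSO.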

A short description of assay [7]: qHTS profiling of the MIPE4 collection as inhibitors of Plasmodium falciparum (DD2) proliferation (AID 743345; call rule not given here). The settings on record: P. falciparum Dd2 in erythrocytes, SYBR Green DNA, 72 h; at 28.5 µM (top of the series). An outline of the steps:
as §1

The nature of assay [8]: qHTS profiling of the MIPE4 collection as inhibitors of Plasmodium falciparum (DD2) proliferation (Rep 2) (AID 743346; call rule not given here). The settings on record: P. falciparum Dd2 in erythrocytes, SYBR Green DNA, 72 h; at 28.5 µM (top of the series). An outline of the steps: as §1
The nature of assay [9]: qHTS profiling of the MIPE4 collection as inhibitors of Plasmodium falciparum (HB3) proliferation (AID 743347; call rule not given here;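 note: plate controls were DMSO vehicle wells for no effect and artemisinin wells for full effect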). The settings on record: P. falciparum HB3 in erythrocytes, SYBR Green DNA, 72 h; at 28.5 µM (top of the series). In a few lines: as §1

These results are taken from PubChem BioAssay (NCATS).

Several values for one entry are separate records, joined by “and”; a condition that tells them apart may be missing. Equal values may be shown once. Results filed as inconclusive are left out. The source holds several records for some structures; these can differ, active in one and inactive in another. Activity calls are given as the source filed them. Unless noted, calls come from the whole dose curve; as a rule, active = well fitted curve in the direction sought with a large enough effect; inconclusive = small, poorly fitted or top-dose-only effect, or another doubt; inactive = no such curve, though single readings can be large; an effect the other way counts as inactive or inconclusive.

Chain of Cytochrome P450 2C9 (Homo sapiens) (P11712 whole entry, looked up): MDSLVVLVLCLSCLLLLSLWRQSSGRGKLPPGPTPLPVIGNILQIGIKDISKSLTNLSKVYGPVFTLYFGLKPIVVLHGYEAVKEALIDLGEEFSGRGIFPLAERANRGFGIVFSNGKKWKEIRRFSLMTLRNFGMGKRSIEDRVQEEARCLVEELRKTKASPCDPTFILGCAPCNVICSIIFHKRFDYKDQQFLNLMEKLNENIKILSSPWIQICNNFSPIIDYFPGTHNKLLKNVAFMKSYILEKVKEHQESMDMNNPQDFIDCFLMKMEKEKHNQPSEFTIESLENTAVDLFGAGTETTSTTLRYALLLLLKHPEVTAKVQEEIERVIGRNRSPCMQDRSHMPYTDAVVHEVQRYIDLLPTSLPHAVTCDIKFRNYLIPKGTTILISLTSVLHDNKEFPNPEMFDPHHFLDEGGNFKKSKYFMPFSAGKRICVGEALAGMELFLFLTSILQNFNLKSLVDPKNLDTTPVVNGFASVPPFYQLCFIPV
Chain of Cytochrome P450 2D6 (Homo sapiens) (P10635 whole entry, looked up): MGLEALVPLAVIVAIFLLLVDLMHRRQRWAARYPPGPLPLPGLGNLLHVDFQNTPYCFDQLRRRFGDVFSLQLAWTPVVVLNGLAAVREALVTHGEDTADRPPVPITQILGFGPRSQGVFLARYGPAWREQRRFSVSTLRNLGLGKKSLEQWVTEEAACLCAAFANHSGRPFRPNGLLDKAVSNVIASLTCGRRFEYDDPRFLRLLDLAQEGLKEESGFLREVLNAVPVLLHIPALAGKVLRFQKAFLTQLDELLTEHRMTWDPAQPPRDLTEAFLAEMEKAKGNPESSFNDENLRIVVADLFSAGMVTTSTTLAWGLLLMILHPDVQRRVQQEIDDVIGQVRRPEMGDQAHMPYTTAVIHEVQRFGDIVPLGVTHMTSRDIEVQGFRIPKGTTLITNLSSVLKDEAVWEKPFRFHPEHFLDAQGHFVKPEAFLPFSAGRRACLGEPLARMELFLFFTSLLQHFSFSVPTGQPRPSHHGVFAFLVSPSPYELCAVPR
Chain of Cytochrome P450 2C19 (Homo sapiens) (P33261 whole entry, looked up): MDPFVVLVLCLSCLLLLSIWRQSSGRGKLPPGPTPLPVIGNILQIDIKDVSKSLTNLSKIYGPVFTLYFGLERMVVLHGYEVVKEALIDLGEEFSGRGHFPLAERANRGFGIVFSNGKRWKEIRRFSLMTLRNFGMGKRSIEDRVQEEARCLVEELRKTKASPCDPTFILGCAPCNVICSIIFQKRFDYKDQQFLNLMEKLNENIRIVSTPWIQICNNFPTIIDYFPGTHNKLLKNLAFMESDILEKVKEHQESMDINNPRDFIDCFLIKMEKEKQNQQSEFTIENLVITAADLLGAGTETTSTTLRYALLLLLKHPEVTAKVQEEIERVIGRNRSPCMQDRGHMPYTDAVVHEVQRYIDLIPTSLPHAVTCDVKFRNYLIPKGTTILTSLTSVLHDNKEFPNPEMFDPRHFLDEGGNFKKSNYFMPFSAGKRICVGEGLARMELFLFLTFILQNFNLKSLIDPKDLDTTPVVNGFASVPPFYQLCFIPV
Chain of Cytochrome P450 3A4 (Homo sapiens) (P08684 whole entry, looked up): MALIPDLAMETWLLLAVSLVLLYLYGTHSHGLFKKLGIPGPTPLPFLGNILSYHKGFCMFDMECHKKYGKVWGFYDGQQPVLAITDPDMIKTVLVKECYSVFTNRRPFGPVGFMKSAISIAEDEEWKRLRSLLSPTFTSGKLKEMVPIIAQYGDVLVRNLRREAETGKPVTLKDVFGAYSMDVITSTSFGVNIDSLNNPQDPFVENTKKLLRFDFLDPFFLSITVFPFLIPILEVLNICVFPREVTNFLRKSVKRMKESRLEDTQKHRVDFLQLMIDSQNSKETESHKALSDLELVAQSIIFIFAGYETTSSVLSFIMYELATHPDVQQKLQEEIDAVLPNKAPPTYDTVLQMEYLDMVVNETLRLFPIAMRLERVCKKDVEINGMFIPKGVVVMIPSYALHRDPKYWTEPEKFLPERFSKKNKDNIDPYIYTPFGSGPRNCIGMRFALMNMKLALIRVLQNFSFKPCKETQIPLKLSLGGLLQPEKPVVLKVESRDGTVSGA

As for `COC(=O)C1=C(C)N(Cc2ccccc2)C2=C(C(C)=O)C(c3ccccc3)[C@@](O)(C(=O)OC)C(=O)N2C1c1ccccc1` (stereo partly drawn), the Potency result in assay [1], in assay [4] and in assay [5] was “inactive” throughout. Besides, the Potency in assay [2] was 3.98 µM (active). In assay [2], the activity change, negative = inhibition was -19% [at 11.4 µM] (inactive). Moreover, the activity change, positive = activation in assay [3] was -79.4% [at 11.4 µM] (inactive).

With `C[C@H]1CC[C@H]2C(=O)N[C@H](Cc3ccccc3)C(=O)N2[C@@H]1c1ccccc1`, the Potency entry in assay [1] is “inactive”. The Potency in assay [2] was 2.51 µM (active). Further, in assay [3], the activity change, positive = activation is -99.1% [at 11.4 µM] (inactive).

Take `C/C(CCN1CCCCc2nc(C)c(C)cc21)=N\O[C@@H](C)c1cc(-c2c(C)cc(C)cc2C)no1`: the Potency in [1] is 2.51 µM (active); in assay [2], 3.98 µM (active). Further, the activity change, positive = activation in assay [3] was -65.9% [at 11.4 µM] (inactive).

Consider `COc1cccc([C@H]2Oc3ccc(OC)cc3/C(=N\O[C@@H](C)c3cn([C@H](CO)Cc4ccccc4)nn3)[C@@H]2O)c1`, for which the Potency is 1.58 µM (active) in assay [1]; 3.16 µM (active) and 3.98 µM (active) in assay [2]. Besides, the activity change, positive = activation in assay [3] was -102% [at 11.4 µM] (inactive) and -98.9% [at 11.4 µM] (inactive).

`COc1ccc(OC2C=CC(C#Cc3ccccc3)OC2CO)cc1` (stereo not drawn): the Potency result in assay [1] and in [4] was “inactive” throughout. Moreover, in assay [2], the Potency was 3.98 µM (active). Besides, the activity change, positive = activation in [3] was -79.3% [at 11.4 µM] (inactive).

For `COc1ccc(/C=C/C(=O)c2ccc(OC)cc2O)cc1`, the Potency result in [1] and in assay [4] was “inactive” each time. Moreover, the Potency in assay [2] is 3.16 µM (active). Moreover, the activity change, positive = activation in [3] was -92.3% [at 11.4 µM] (inactive).

As for `CCCCC#CC1C=CC(OC(C)=O)C(COC(C)=O)O1` (stereo not drawn), the Potency entry in assay [1] and in assay [4] was “inactive” in each case. In [2], the Potency is 2.51 µM (active). Also, in assay [3], the activity change, positive = activation is -63.9% [at 11.4 µM] (inactive).

Consider `CO/N=C\c1ccc(C(=O)N2[C@H](c3ccc(C)cc3)[C@@H](C)CC[C@H]2C(=O)OC)cc1`, for which the Potency was 2.51 µM (active) in assay [1] and 3.16 µM (active) in assay [2]. Also, the activity change, positive = activation in [3] was -64.1% [at 11.4 µM] (inactive).

As to `COc1ccc(-c2ccc3c(n2)CCCN3C[C@H](O)CN2CCCc3nc(C)c(C)cc32)cc1`, the Potency in [1] is 3.98 µM (active).

For the compound `COc1ccc(OC[C@@H](CO)OC)cc1`, the Potency entry in assay [1] is “inactive”.

Take `CC(=O)c1ccc(C2C=CC(Oc3ccc(F)cc3C)C(CO)O2)cc1` (stereo not drawn): the Potency result in assay [1] and in assay [4] was “inactive” each time. The Potency in assay [2] is 3.16 µM (active). The activity change, positive = activation in assay [3] is -76.9% [at 11.4 µM] (inactive).

For `COC(=O)C(C(C)=O)C(NC(=O)NCc1ccccc1)c1ccccc1` (stereo not drawn), the Potency result in assay [1] and in assay [4] was “inactive” each time. Besides, in assay [2], the Potency was 3.98 µM (active). Also, the activity change, positive = activation in [3] is -69.4% [at 11.4 µM] (inactive).

As for `CC(=O)c1ccc(OC2C=CC(C#Cc3ccc(Br)cc3)OC2CO)cc1` (stereo not drawn), the Potency result in assay [1] and in [4] was “inactive” each time. Further, the Potency in assay [2] was 3.16 µM (active). Also, in assay [3], the activity change, positive = activation was -77.6% [at 11.4 µM] (inactive).

For `COc1ccc(OC2C=CC(C#Cc3ccc(Br)cc3)OC2CO)c(C(C)(C)C)c1` (stereo not drawn), the figures for the Potency in assay [1] and in assay [2] were 3.16 µM (active) and 3.98 µM (active), respectively. Also, the activity change, positive = activation in assay [3] was -84.8% [at 11.4 µM] (inactive). In addition, in assay [4], the Potency result is “inactive”.

On to `CC1CCC2C(=O)N3C(CCC(C)[C@@H]3c3cccc(N4CCOCC4)c3)C(=O)N2C1c1cccc(Br)c1` (stereo partly drawn), for which the results for the Potency in assay [1] and in [2] were 2.51 µM (active) and 0.0251 µM (active), respectively. The activity change, positive = activation in assay [3] is -62% [at 11.4 µM] (inactive). In addition, in assay [4], the Potency result is “inactive”.

Consider `CC(=O)OCC1OC(c2cc(C)cc(C)c2)C=CC1OC(C)=O` (stereo not drawn), for which the Potency result in assay [1] and in assay [4] was “inactive” throughout. Moreover, the Potency in [2] is 3.16 µM (active). Further, the activity change, positive = activation in [3] was -86.4% [at 11.4 µM] (inactive).

On to `CC(=O)OC[C@@H]1O[C@@H](O/N=C2/C[C@@H](O)[C@@H](O)[C@@H]3[C@@H]4C(=O)N(C(C)(C)C)C(=O)[C@H]4CC[C@@H]23)[C@H](OC(C)=O)[C@H](OC(C)=O)[C@@H]1OC(C)=O`, for which, in [1], the Potency result was “inactive”.

Regarding `C=CC[C@@H]1C=C[C@H](O/N=C2\c3cc(OC)ccc3O[C@H](c3cccc(OC)c3)[C@H]2O)[C@H](CO)O1`, in assay [1], the Potency was 0.398 µM (active).

In assay [6], `CN(C(=O)OC(C)(C)C)[C@@H](Cc1ccc(O[S+](=O)([O-])c2cccc3cnccc23)cc1)C(=O)N1CCN(C(=O)OCc2ccccc2)CC1` had a parasite growth, % of DMSO control of 5.7%. For the same compound, the parasite growth remaining, % of DMSO control (lower = more inhibition) in assay [7] was determined as 6.02%. In assay [8], this compound gave a parasite growth, % of control (lower = inhibition) of 18.5%. For the same compound, the growth, % of control in assay [9] was determined as 8.16%.

With `COc1ccc(OC2C=CC(C#Cc3ccc(F)cc3F)OC2CO)cc1` (stereo not drawn), the Potency result in assay [1] and in [4] was “inactive” each time. For the same compound, the Potency in assay [2] was 3.98 µM (active) and 3.16 µM (active); in [5] it was 0.398 µM (active). In addition, the activity change, positive = activation in assay [3] was -84.9% [at 11.4 µM] (inactive) and -82.9% [at 11.4 µM] (inactive).

On to `C=C(C)C(=O)OCC1CN2C(CCC(C)C2c2ccc(Br)cc2)C(=O)O1` (stereo not drawn), for which the Potency entry in assay [1], in assay [4] and in assay [5] was “inactive” each time. Besides, the Potency in assay [2] was 3.16 µM (active). In [2], the activity change, negative = inhibition is -21.6% [at 11.4 µM] (inactive). The activity change, positive = activation in assay [3] was -55% [at 11.4 µM] (inactive) and -73.8% [at 11.4 µM] (inactive).
